Many of the other results were omitted from the sample, so hits are more common in it than they were.
Pf apPOL block = Pf-apPOL DNA polymerase inhibition; Recombinant Pf-apPOL, molecular beacon fluorescence, 1.5 h; inhibition, % at 10 µM; 210,000 compounds, 0.25% hits; AID 1794808
mHTT CaM bind = inhibitors of human mutant huntingtin-calmodulin interaction. 190,000 compounds, 3.6% hits. AlphaScreen His-mHTT/GST-CaM binding, luminescence. inhibition, % at 15 µM. P42858. AID 1671202;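 also: 0% = both proteins with DMSO and 100% = one protein alone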
Numbers without * were called inactive. Rule as the data show it: active = inhibition above about 50%; inactive = the rest.

Screening CC1(C)CC(=O)C2=C(C1)NC1=C(C(=O)c3ccccc31)C2c1cc(Br)ccc1O (stereo not given) returned Pf apPOL block 2.4 and mHTT CaM bind 56.0*.
CCOc1cc(-c2ccc(O)c(O)c2)cc(=O)c2c(C)oc(C)c12 was read as Pf apPOL block -2.9 and mHTT CaM bind 47.0.
COc1ccc(Br)cc1CN(CCc1ccc2c(c1)OCO2)Cc1cccnc1 was read as Pf apPOL block -9.9 and mHTT CaM bind 57.0*.
`COc1ccccc1C(NC(C)=O)c1ccc2cccnc2c1O` (stereo not given) gave Pf apPOL block -0.2 and mHTT CaM bind 100.0*.
Screening CC(=O)Nc1ccc(Nc2nc(-c3ccc(Cl)cc3)cs2)cc1 returned Pf apPOL block -3.2 and mHTT CaM bind 75.7*.
CCOc1cc(/C=C(\C#N)c2nn(CCO)c(N)c2C#N)cc(I)c1OC was read as Pf apPOL block 0.3 and mHTT CaM bind 52.0*.
CCC1=NN(C(=O)c2ccc(Cl)cc2)C(O)(C(F)(F)F)C1 (stereo not given) was read as Pf apPOL block 94.3* and mHTT CaM bind 8.0.
Screening CN(CC(=O)Nc1nnc(SCc2cn3ccccc3n2)s1)S(C)(=O)=O returned Pf apPOL block 5.4 and mHTT CaM bind -10.7.
Screening CCc1ccc(S(=O)(=O)N2CCC(CN3CCC(C)CC3)CC2)cc1 returned Pf apPOL block -3.1 and mHTT CaM bind -9.4.
Screening Cc1ccc(-c2nocc2CCC(=O)NC(C)c2ccc(F)cc2)cc1 (stereo not given) returned Pf apPOL block -2.2 and mHTT CaM bind -14.0.
Cc1ccc(C2SCC(=O)N2c2ccc(Br)cc2)cc1 (stereo not given) was read as Pf apPOL block 1.2 and mHTT CaM bind -11.0.
For O=c1oc(-c2ccc(I)cc2)nc2cc(Cl)ccc12 the results were Pf apPOL block -1.4 and mHTT CaM bind -6.0.
Screening COc1ccc(C)cc1NC(=O)c1cc(C)n(CCN(C)C)c1C returned Pf apPOL block 2.8 and mHTT CaM bind 51.0*.
COc1cccc(CNC(=O)CC2CCN(C(=O)c3ccccc3)CC2)c1 was read as Pf apPOL block -14.8 and mHTT CaM bind -6.5.
For CCOC(=O)Cc1ccc(NC(=O)N2CCC3(CC2)Nc2ccccc2-n2cccc23)cc1 the results were Pf apPOL block 3.7 and mHTT CaM bind 75.6*.
COc1ccc(C(CCN2CCCC(C)C2)c2c(OC)cc(OC)c3c(C)cc(=O)oc23)cc1 (stereo not given) was read as Pf apPOL block -8.4 and mHTT CaM bind 20.5.
`CCOc1cc(/C=C2\SC(=N)N(c3nonc3N)C2=O)ccc1O` gave Pf apPOL block 51.8* and mHTT CaM bind 16.0.
C=CSc1sc(Cl)c(N2CCCCCC2)c1[N+](=O)[O-] was read as Pf apPOL block 6.1 and mHTT CaM bind 43.0.
For Cc1ccc(N2C=C(C#N)S(=O)(=O)c3cc(F)ccc32)cc1 the results were Pf apPOL block -1.4 and mHTT CaM bind -5.8.
CCn1c(C2CCN(S(=O)(=O)Cc3ccc(Cl)cc3)C2)nc2cccnc21 (stereo not given) was read as Pf apPOL block -2.6 and mHTT CaM bind 4.8.
Screening Cc1cc(C)nc(N=C(NC(=O)c2ccccc2)Nc2cccc(C(F)(F)F)c2)n1 returned Pf apPOL block -2.5 and mHTT CaM bind 3.0.
`COc1ccccc1CNS(=O)(=O)c1ccc(C)c([N+](=O)[O-])c1` gave Pf apPOL block -0.6 and mHTT CaM bind -0.9.
For CNC(=O)N1CCCC(c2cccc(C(=O)N3CCN(c4ccccc4)CC3)c2)C1 (stereo not given) the results were Pf apPOL block -7.4 and mHTT CaM bind -1.0.
`C=C(C)C1C(c2cc(CCN(C)C)ccc2OC)C=C(C)CC1c1cc(CCN(C)C)ccc1OC` (stereo not given) gave Pf apPOL block 1.2.
O=C1C(Nc2ccccc2)=C(N2CCCCC2)C(=O)c2ccccc21 was read as Pf apPOL block 7.8 and mHTT CaM bind 23.7.
CCN(Cc1cc(-c2ccc(C)cc2C)on1)C(=O)c1ccc(C)cc1 was read as Pf apPOL block 1.2 and mHTT CaM bind -21.8.
CN(C)c1ncncc1N1CCC(C(=O)NC2CC2)CC1 was read as Pf apPOL block -6.0 and mHTT CaM bind 0.6.
`Cc1ccccc1CC(=O)NC1CCc2[nH]c3c(C)cccc3c2C1` (stereo not given) gave Pf apPOL block 12.6 and mHTT CaM bind 29.0.
`CC(=O)N1/C(=C/c2ccncc2)C(=O)c2ccccc21` gave Pf apPOL block -7.0 and mHTT CaM bind -4.0.
Screening Cc1cc(C)c(NC(=O)C2CCCCN2C23CC4CC(CC(C4)C2)C3)c(C)c1 (stereo not given) returned Pf apPOL block 0.6 and mHTT CaM bind 2.5.
`Cc1ccc(N2CCN(C(=O)c3ccccc3C)C(C)C2=O)cc1F` (stereo not given) gave Pf apPOL block -4.0 and mHTT CaM bind -3.3.
`CN(C)CCNC(=O)CN1C(=O)/C(=C/c2ccc(Cl)cc2)Sc2ccccc21` gave Pf apPOL block 5.0 and mHTT CaM bind 20.0.
Oc1ccc(C=Nc2ccc(Nc3ccccc3)cc2)cc1 was read as Pf apPOL block -3.1 and mHTT CaM bind 100.0*.
For NC(N)=Nc1nc(-c2ccccc2)c(-c2ccccc2)s1 the results were Pf apPOL block -0.5 and mHTT CaM bind 100.1*.
For CC1CCN(C(=O)CSc2nc3c(c(=O)n2-c2ccc(Cl)cc2)SCC3)CC1 the results were Pf apPOL block 1.6 and mHTT CaM bind 2.0.
Screening CCN1c2cc(C)ccc2-n2cccc2C12CCN(C(=O)Nc1ccccc1)CC2 returned Pf apPOL block -5.9 and mHTT CaM bind 51.9*.
For Cc1cc(I)cc2c1NC(C(=O)O)C1CC=CC21 (stereo not given) the results were Pf apPOL block 1.4 and mHTT CaM bind -0.9.
For O=C(NC(Nc1ccc(Cl)cc1Cl)C(Cl)(Cl)Cl)c1ccco1 (stereo not given) the results were Pf apPOL block 9.5 and mHTT CaM bind 51.0*.
N#CC1=C(N)Oc2cc(N)ccc2C1c1ccc(Cl)cc1 (stereo not given) was read as Pf apPOL block -2.6 and mHTT CaM bind 15.6.
For O=C(Nc1c2c(nn1-c1ccc(Oc3ccccc3)cc1)CSC2)c1ccco1 the results were Pf apPOL block -9.3 and mHTT CaM bind 96.0*.
Screening O=C(CCCSc1ccc(NC(=O)C2CC2)nn1)Nc1cccnc1 returned Pf apPOL block -2.8 and mHTT CaM bind -8.5.
COc1cccc(C(=O)NC(c2ccco2)c2cc(Cl)c3cccnc3c2O)c1 (stereo not given) was read as Pf apPOL block 1.3 and mHTT CaM bind 80.1*.
Screening CN(CC(=O)N1N=C(c2ccccc2Cl)CC1c1ccc(F)cc1)C(=O)C1CC1 (stereo not given) returned Pf apPOL block 0.2 and mHTT CaM bind 4.9.
`CCN(CC)S(=O)(=O)c1ccc2[nH]cc(C(=O)NCCCN3CCCC3=O)c(=O)c2c1` gave Pf apPOL block -23.8 and mHTT CaM bind 51.0*.
CCc1ccc(S(=O)(=O)Nc2ccc(O)cc2)cc1 was read as Pf apPOL block -6.5 and mHTT CaM bind 0.7.
For CCn1c(C2CCN(S(=O)(=O)c3cc(F)cc(F)c3)C2)nc2ccncc21 (stereo not given) the results were Pf apPOL block -2.7 and mHTT CaM bind 2.1.
Screening CC(=O)Oc1ccc2c(c1)OC(=Cc1ccncc1)C2=O returned Pf apPOL block 1.9 and mHTT CaM bind 20.6.
